Data reported in PubChem BioAssay (Tox21).
“And” between values parts separate entries of the source, which are not always exact repeats. Identical values can stand only once. Records with an inconclusive call do not appear. Some structures have more than one record in an assay (separate samples or runs), and their calls can disagree. The source made the active and inactive calls. Unless noted, calls come from the whole dose curve; as a rule, active = well fitted curve in the direction sought with a large enough effect in the repeat runs; inconclusive = weak or mixed curves; inactive = no such curve, though single readings can be large; an effect the other way counts as inactive or inconclusive.

Target: Estrogen receptor (Homo sapiens) (UniProt P03372)
Sequence (P03372 whole entry, looked up): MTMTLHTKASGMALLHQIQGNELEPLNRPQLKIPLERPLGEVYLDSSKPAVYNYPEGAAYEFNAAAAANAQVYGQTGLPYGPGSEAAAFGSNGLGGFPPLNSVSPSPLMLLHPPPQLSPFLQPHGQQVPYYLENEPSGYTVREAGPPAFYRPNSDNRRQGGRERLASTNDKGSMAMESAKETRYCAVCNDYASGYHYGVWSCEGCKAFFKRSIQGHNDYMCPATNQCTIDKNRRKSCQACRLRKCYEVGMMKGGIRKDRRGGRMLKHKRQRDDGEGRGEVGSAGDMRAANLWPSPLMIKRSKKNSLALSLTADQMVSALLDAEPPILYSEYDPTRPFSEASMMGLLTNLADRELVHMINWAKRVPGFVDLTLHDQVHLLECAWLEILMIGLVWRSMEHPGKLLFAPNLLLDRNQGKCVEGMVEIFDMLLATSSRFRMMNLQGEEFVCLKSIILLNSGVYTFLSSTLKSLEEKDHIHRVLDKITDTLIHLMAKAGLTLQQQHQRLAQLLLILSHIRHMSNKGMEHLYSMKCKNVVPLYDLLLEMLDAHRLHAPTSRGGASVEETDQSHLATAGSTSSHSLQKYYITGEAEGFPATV
Assay: qHTS assay to identify small molecule antagonists of the estrogen receptor alpha (ER-alpha) signaling pathway using the BG1 cell line in the presence of 0.1 nM 17-beta-estradiol (AID 1259244); note: nearly all actives have a fitted effect of over 50% in size; note: potency is the fitted concentration of half-maximal effect
Conditions: VM7Luc4E2 (BG1) ERE-luciferase, antagonist mode, 0.1 nM E2, 22 h; series mostly up to 92.4 µM; activity change, negative = inhibition: at the top concentration
Procedure, shortened: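 Luminescence after ONE-Glo (30 min, room temperature) measured ERE-luciferase activity in VM7Luc4E2 cells treated 22 h with compound and 0.1 nM final 17beta-estradiol as stimulator.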
% is set by controls: 0 for no effect and ±100 for the full control effect.

SMILES | activity change, negative = inhibition | Potency
CCC[N+](CCC)(CCC)CCC | -1.83% (inactive) | –
C=CCOCC1CO1 (stereo not given) | -1.29% (inactive) | –
CN1C[C@H](C(=O)N[C@]2(C)O[C@@]3(O)[C@@H]4CCCN4C(=O)[C@H](Cc4ccccc4)N3C2=O)C=C2c3cccc4[nH]cc(c34)C[C@H]21 | – | 27.4 µM (active) and inactive
COC(=O)C1(O)c2ccccc2-c2ccccc21 | -7.3% (inactive) | –
CNC(=O)Oc1cccc(N=CN(C)C)c1 | 13.5% (inactive) | –
Cc1cccc(C)c1NC1=NCCCS1 | -6.8% [at 42.5 µM] (inactive) | –

Test system: not listed separately
Assay: qHTS assay to identify small molecule phospholipidosis (PLD) inducers (AID 1259344; active = well fitted curve in the direction sought with a large enough effect; an effect the other way counts as inactive or inconclusive)
Conditions: HepG2 phospholipidosis, LipidTOX Red imaging, 24 h; series mostly up to 38.3 µM; PLD induction: at the top concentration
Procedure, shortened: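 Accumulated phospholipid, stained red by LipidTOX during 24 h compound treatment of HepG2 cells at 37 C, is quantified from images as pit number and intensity, normalised per cell using Hoechst-stained nuclei.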

SMILES | PLD induction | outcome
O=C(N/N=C/c1ccc([N+](=O)[O-])o1)c1cc([N+](=O)[O-])cc([N+](=O)[O-])c1O | 0.447% (inactive) | –
CC(O)CN1CCN(CC(=O)[O-])CCN(CC(=O)[O-])CCN(CC(=O)[O-])CC1.[Gd+3] (stereo not given) | – | inactive
CC(C)(C)NCC(O)c1cc(Cl)c(N)c(C(F)(F)F)c1 (stereo not given) | 0.222% (inactive) | –
CN1CC[C@]23c4c5ccc(O)c4O[C@H]2[C@@H](O)CC[C@H]3[C@H]1C5 | 6.69% [at 78.4 µM] (inactive) | –
CN1C[C@H](C(=O)N[C@]2(C)O[C@@]3(O)[C@@H]4CCCN4C(=O)[C@H](Cc4ccccc4)N3C2=O)C=C2c3cccc4[nH]cc(c34)C[C@H]21 | 1.37% (inactive) | –
Cc1cccc(C)c1NC1=NCCCS1 | 1.08% (inactive) | –

Test system: not listed separately
Assay: qHTS assay to identify small molecule HDAC inhibitors (AID 1259364); note: potency is the fitted concentration of half-maximal effect;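 note: wild-type HCT-116 cells with endogenous class I/II HDAC activity; nearly all actives have a fitted effect of over 45% in size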; for activity change, negative = inhibition: top concentration of the series differs between compounds
Conditions: HCT-116 HDAC-Glo I/II luminescence, 2 h; series mostly up to 92.4 µM; activity change, negative = inhibition: at the top concentration
Procedure, shortened: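 HCT-116 (wild type), 1,500 cells/well, overnight; compound 2 hr 37C 5% CO2; HDAC-Glo I/II reagent 30 min RT; luminescence readout.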

SMILES | activity change, negative = inhibition | Potency
O=C(N/N=C/c1ccc([N+](=O)[O-])o1)c1cc([N+](=O)[O-])cc([N+](=O)[O-])c1O | -0.155% [at 42.5 µM] (inactive) | –
CC(O)CN1CCN(CC(=O)[O-])CCN(CC(=O)[O-])CCN(CC(=O)[O-])CC1.[Gd+3] (stereo not given) | 6.68% [at 42.5 µM] (inactive) | –
CCc1cnc(C2=NC(C)(C(C)C)C(=O)N2)c(C(=O)O)c1 (stereo not given) | – | inactive
CCOP(=O)(SC(C)CC)N1CCSC1=O (stereo not given) | 3.09% (inactive) | –
CCCCCCCCn1sccc1=O | – | inactive
CN(C)c1ccc(N=O)cc1 | -29.4% (inactive) | –
Cc1ncc(C[n+]2csc(CCO)c2C)c(N)n1 | -10.2% (inactive) | –
CCC1CCC(=O)O1 (stereo not given) | -2.24% (inactive) | –
CC1(C)CC(=O)CC(C)(C)N1[O] | 2.41% (inactive) | –
O=C(O)C(Cl)(Cl)Br | 0.857% (inactive) | –
Nc1ccccc1C(=O)OCCc1ccccc1 | – | 9.73 µM (active) and 3.86 µM (active)
CN1CC[C@]23c4c5ccc(O)c4O[C@H]2[C@@H](O)CC[C@H]3[C@H]1C5 | 6.48% (inactive) | –
CC(C)c1ccc(OP(=O)(Oc2ccc(C(C)C)cc2)Oc2ccc(C(C)C)cc2)cc1 | – | inactive
CCOP(=O)(O)C(N)=O | 3.8% (inactive) | –
SCc1ccccc1 | -0.335% (inactive) | –
N#CC1(N=NC2(C#N)CCCCC2)CCCCC1 | 2.4% (inactive) | –
CC(C)(C)OOC(C)(C)CCC(C)(C)OOC(C)(C)C | 1.02% (inactive) | –
CC(C)(C#N)C(C)(C)C#N | 1.57% (inactive) | –
CCCCNC(=O)OCC#CI | – | inactive
O=C1NC(=O)C(=O)C(=O)N1 | -3.04% (inactive) | –
Cc1ccc(N)c(C)c1 | – | inactive
CCOP(=S)(S)OCC | 0.719% (inactive) | –
CCC[N+](CCC)(CCC)CCC | 1.64% (inactive) | –
C=CCOCC1CO1 (stereo not given) | 5.8% (inactive) | –
CN1C[C@H](C(=O)N[C@]2(C)O[C@@]3(O)[C@@H]4CCCN4C(=O)[C@H](Cc4ccccc4)N3C2=O)C=C2c3cccc4[nH]cc(c34)C[C@H]21 | – | inactive
COC(=O)C1(O)c2ccccc2-c2ccccc21 | -1.95% (inactive) | –
CNC(=O)Oc1cccc(N=CN(C)C)c1 | -1.69% (inactive) | –
Cc1cccc(C)c1NC1=NCCCS1 | -4% [at 42.5 µM] (inactive) | –
CC(CC(C(N)=O)(c1ccccc1)c1ccccc1)N(C)C (stereo not given) | -1.75% [at 42.5 µM] (inactive) | –

Test system: not listed separately
Assay: qHTS assay to identify small molecule HDAC inhibitors - cell viability counter screen (AID 1259365); note: nearly all actives have a fitted effect of over 50% in size
Conditions: HCT-116 viability, CellTiter-Glo ATP luminescence, 2 h; series mostly up to 92.4 µM; activity change, negative = cytotoxicity: at the top concentration
Procedure, shortened: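 To flag cytotoxic hits, 1,500 wild-type HCT-116 cells per well, plated the day before, receive test compounds for 2hr at 37 C before CellTiter-Glo reagent and a luminescence read.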

SMILES | activity change, negative = cytotoxicity | Potency
C=CC(C)(CCC=C(C)C)OC(=O)c1ccccc1N (stereo not given) | -0.727% (inactive) | –
O=C(N/N=C/c1ccc([N+](=O)[O-])o1)c1cc([N+](=O)[O-])cc([N+](=O)[O-])c1O | 5.44% [at 42.5 µM] (inactive) | –
CC(O)CN1CCN(CC(=O)[O-])CCN(CC(=O)[O-])CCN(CC(=O)[O-])CC1.[Gd+3] (stereo not given) | 0.966% [at 42.5 µM] (inactive) | –
CCc1cnc(C2=NC(C)(C(C)C)C(=O)N2)c(C(=O)O)c1 (stereo not given) | – | inactive
CCOP(=O)(SC(C)CC)N1CCSC1=O (stereo not given) | -5.48% (inactive) | –
CCCCCCCCn1sccc1=O | – | inactive
C1CS1 | 4.29% (inactive) | –
CN(C)c1ccc(N=O)cc1 | – | inactive
CC(C)(C)NCC(O)c1cc(Cl)c(N)c(C(F)(F)F)c1 (stereo not given) | 7.02% [at 42.5 µM] (inactive) | –
Cc1ncc(C[n+]2csc(CCO)c2C)c(N)n1 | -6.13% (inactive) | –
CCC1CCC(=O)O1 (stereo not given) | -0.0516% (inactive) | –
CC1(C)CC(=O)CC(C)(C)N1[O] | -1.79% (inactive) | –
O=C(O)C(Cl)(Cl)Br | 5.63% (inactive) | –
CC1(C)[C@H](C(=O)O[C@H](C#N)c2cccc(Oc3ccccc3)c2)[C@@H]1C=C(Br)Br | – | inactive
Nc1ccccc1C(=O)OCCc1ccccc1 | – | inactive
CN1CC[C@]23c4c5ccc(O)c4O[C@H]2[C@@H](O)CC[C@H]3[C@H]1C5 | -1.11% (inactive) | –
C[C@H]1O[C@H](OC2[C@@H](O)[C@@H](O)C(O)[C@H](O)[C@H]2O)[C@@H](N)C[C@@H]1N=C(N)C(=O)O (stereo not given in full) | -0.245% (inactive) | –
CC(C)c1ccc(OP(=O)(Oc2ccc(C(C)C)cc2)Oc2ccc(C(C)C)cc2)cc1 | – | inactive
CCOP(=O)(O)C(N)=O | -0.492% (inactive) | –
SCc1ccccc1 | -3.02% (inactive) | –

SMILES | activity change, negative = cytotoxicity | Potency
N#CC1(N=NC2(C#N)CCCCC2)CCCCC1 | -5.07% (inactive) | –
CC(C)(C)OOC(C)(C)CCC(C)(C)OOC(C)(C)C | 4.28% (inactive) | –
CC(C)(C#N)C(C)(C)C#N | -1.1% (inactive) | –
CCCCNC(=O)OCC#CI | – | inactive
Cc1cnc(C2=NC(C)(C(C)C)C(=O)N2)c(C(=O)O)c1 (stereo not given) | -5.31% (inactive) | –
O=C(N[C@H]1CN2CCC1CC2)c1ccc2c(c1)OCCO2 | 4.11% (inactive) | –
O=C1NC(=O)C(=O)C(=O)N1 | -0.289% (inactive) | –
Cc1ccc(N)c(C)c1 | – | inactive
CCOP(=S)(S)OCC | 1.54% (inactive) | –
CCC[N+](CCC)(CCC)CCC | 4.38% (inactive) | –
C=CCOCC1CO1 (stereo not given) | -0.289% (inactive) | –
CN1C[C@H](C(=O)N[C@]2(C)O[C@@]3(O)[C@@H]4CCCN4C(=O)[C@H](Cc4ccccc4)N3C2=O)C=C2c3cccc4[nH]cc(c34)C[C@H]21 | – | inactive
COC(=O)C1(O)c2ccccc2-c2ccccc21 | -0.725% (inactive) | –
CNC(=O)Oc1cccc(N=CN(C)C)c1 | -0.166% (inactive) | –
Cc1cccc(C)c1NC1=NCCCS1 | 1.46% [at 42.5 µM] (inactive) | –
CC(CC(C(N)=O)(c1ccccc1)c1ccccc1)N(C)C (stereo not given) | -6.08% [at 42.5 µM] (inactive) | –
COC1=CC(=O)O[C@@H](/C=C/c2ccc3c(c2)OCO3)C1 | -0.584% (inactive) | –
CCOC(=O)C1OC1(C)c1ccccc1 (stereo not given) | – | inactive
c1ccc2c(c1)-c1cccc3cccc-2c13 | – | inactive
